Measurements from the supplement of paper PMC10681739.

Key:
[1] = target: T1, ETS1 (UniProt P14921); test: ETS1 binding intensity (PBM fluorescence), ETS1 alone (arbitrary fluorescence units); higher = stronger binding; conditions: ETS1 concentration 1 nM; RUNX1 concentration 0 nM
T1 sequence: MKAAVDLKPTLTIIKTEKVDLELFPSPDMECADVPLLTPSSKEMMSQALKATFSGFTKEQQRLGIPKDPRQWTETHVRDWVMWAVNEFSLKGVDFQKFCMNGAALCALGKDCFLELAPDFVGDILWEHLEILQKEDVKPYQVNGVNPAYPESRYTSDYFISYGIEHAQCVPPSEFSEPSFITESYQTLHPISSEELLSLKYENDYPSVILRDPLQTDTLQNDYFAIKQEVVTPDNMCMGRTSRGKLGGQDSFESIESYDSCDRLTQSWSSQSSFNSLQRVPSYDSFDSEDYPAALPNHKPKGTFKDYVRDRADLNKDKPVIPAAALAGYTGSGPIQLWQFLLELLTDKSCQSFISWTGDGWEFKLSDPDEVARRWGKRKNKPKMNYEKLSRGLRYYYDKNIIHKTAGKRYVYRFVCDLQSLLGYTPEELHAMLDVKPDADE

[2] = target: RUNX1 (UniProt Q01196); test: RUNX1 binding intensity (PBM fluorescence), RUNX1 alone (arbitrary fluorescence units); higher = stronger binding; conditions: RUNX1 concentration 2 nM; ETS1 concentration 0 nM
Procedure: (§1)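 Cooperative gcPBM on 36-bp genomic probes with neighbouring ETS1 and RUNX1 sites. Recombinant human RUNX1 (2 nM) was incubated alone or with ETS1 (25 nM) and detected with anti-RUNX1 antibody plus Alexa488 secondary. Values are medians over 4 replicate spots; the RUNX1+ETS1 data were normalised to the RUNX1-only data. The probes sit in constant array flanks that are not printed.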

[3] = target: T1, ETS1; test: ETS1 binding intensity (PBM fluorescence) in presence of RUNX1, normalised to ETS1-only experiment (arbitrary fluorescence units); higher = stronger binding; conditions: ETS1 concentration 1 nM; RUNX1 concentration 25 nM
[4] = target: RUNX1 (UniProt Q01196); test: RUNX1 binding intensity (PBM fluorescence) in presence of ETS1, normalised to RUNX1-only experiment (arbitrary fluorescence units); higher = stronger binding; conditions: RUNX1 concentration 2 nM; ETS1 concentration 25 nM
Procedure: as §1
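Throughout, for RUNX1 binding intensity (PBM fluorescence) in presence of ETS1, normalised to RUNX1-only experiment: Full-length recombinant human ETS1 or RUNX1 bound to double-stranded 36-bp genomic probes on microarrays, detected by protein-specific primary antibody and Alexa488 secondary, spot fluorescence as median of four replicate spots.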
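Throughout, for RUNX1 binding intensity (PBM fluorescence), RUNX1 alone: Full-length recombinant human RUNX1 bound to double-stranded 36-bp genomic probes on a high-density microarray, scored as Alexa488 fluorescence per spot via anti-RUNX1 antibody, median of four replicate spots.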

Sequence of RUNX1 (Q01196 whole entry): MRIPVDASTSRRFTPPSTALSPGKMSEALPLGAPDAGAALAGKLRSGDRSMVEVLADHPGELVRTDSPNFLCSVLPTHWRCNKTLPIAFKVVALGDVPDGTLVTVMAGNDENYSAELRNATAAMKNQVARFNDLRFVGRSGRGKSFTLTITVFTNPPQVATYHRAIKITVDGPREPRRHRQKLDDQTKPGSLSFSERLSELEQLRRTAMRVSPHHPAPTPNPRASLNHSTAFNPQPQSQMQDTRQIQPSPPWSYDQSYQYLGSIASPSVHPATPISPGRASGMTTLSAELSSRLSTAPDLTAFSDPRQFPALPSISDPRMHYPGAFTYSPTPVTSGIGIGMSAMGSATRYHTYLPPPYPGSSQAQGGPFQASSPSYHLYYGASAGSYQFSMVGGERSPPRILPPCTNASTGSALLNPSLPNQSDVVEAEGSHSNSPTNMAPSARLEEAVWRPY

Sequence	ETS1 binding intensity [1]	RUNX1 binding intensity [2]	ETS1 binding intensity [3]	RUNX1 binding intensity [4]
CCCTGCCATTTCCTGCCCAATACCGCGTATGCAACT	1630	1780	1700	4240
CTGCTAGCGGAAGCAGCCAAGCCCACAGGCTCCAGG	942	732	1140	1040
CACTTCCTCTGTGACTGCAGGTTTCCAACCACAAGC	601	988	1510	2370
GTGCCCCGGACCTACGGATACCACACACAGACAGGC	470	928	460	869
GCAACTGAACAGGAAACTAAAAAACCACAACACTTA	1400	1900	15600	7890
TCTTGTTTCTTCCGTTACCGGAGCGCGGTCACGTGA	455	979	438	1570
AGGTGTACTTTCCGGGTGCAGACCGCGAATGGATCG	383	743	534	1120
TCCCCTTTCCGGGAAGGGTTGGGGATCTGACCACGT	437	728	498	1320
TACCTACAGGAAATGAGACACACCGCAGGCCGATCC	2130	868	7670	1770
AGGCGCCGGAAAAACTACATCTCCCACAATCCTCGG	484	965	396	913
GATACCTAGAAGCCAGGAAACCGCGAGCTGCAGTCC	1080	1190	2130	1380
CCTTCCTTCCGGGGTCGGCCCCGCCCGCAAGCGCCG	441	1180	467	3960
GCAGAAACAGGAAGAGACAGGGCTGACCGCAGCAGG	1290	1230	6300	2340
TATCAATAAGGAAGTACAATCACCAAACCACAAGCC	619	1170	2700	1140
